We go through 31 compounds from PubChem BioAssay (NCATS).

Each structure is given as a SMILES string. Inconclusive results are not listed. Unmarked numbers belong to inactive results. The source made the active and inactive calls. Calls follow the shape of the dose curve; as a rule, active = well fitted cell-killing curve with a large enough effect; inconclusive = small, poorly fitted or top-dose-only effect; inactive = no such curve, though single readings can be large or run the other way.
Potency is read from the fitted curve at half-maximal effect.

One assay can be described thus: qHTS of pediatric cancer cell lines to identify multiple opportunities for drug repurposing: Confirmatory screen for BT-37 cells (AID 1347117).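 Also: viability measured after 48 h of compound exposure; nearly all actives have a fitted effect of over 55% in size.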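 As to activity change, negative = cytotoxic: plate controls were DMSO for no effect and bortezomib for full effect.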 Particulars: BT-37 pediatric cancer cells, viability; series mostly up to 45.9 µM; activity change, negative = cytotoxic: at the top concentration. A digest of the protocol:
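Cells (500-1,000/well) in growth media were settled 5 h at 37 degrees C, then given compounds for 48 h. Viability was read as CellTiter-Glo luminescence. Primary runs used MIPE at 11 points (0.78 nM-46 µM) and NPC at 8 points (0.59 nM-46 µM); follow-ups used 11 points.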
(qHTS replaces the single test concentration by a dilution series.)
`CN1CCN(c2ncc(-c3cc(Cl)cc(Cl)c3Cl)c(N)n2)CC1`: the Potency is 26.1 µM (active). `C[C@@H]1[C@H](O)[C@@H](C)C=CC=CC=CC=CC=CC=CC=C[C@H](O[C@@H]2O[C@H](C)[C@H](O)[C@H](N)[C@@H]2O)C[C@@H]2O[C@](O)(C[C@@H](O)C[C@@H](O)[C@H](O)CC[C@@H](O)C[C@@H](O)CC(=O)O[C@H]1C)C[C@H](O)[C@@H]2C(=O)O`: the “activity change, negative = cytotoxic” value was -4.55%. With `CCC[C@H](N[C@@H](C)C(=O)N1[C@@H]2CCCC[C@H]2C[C@H]1C(=O)O)C(=O)OCC`, the “activity change, negative = cytotoxic” value is -5.32%. Turning to `CNC(=O)[C@H](CC1=CN=C2C=CCC=C12)NC(=O)[C@@H](CC(=O)NO)CC(C)C`, the Potency was 0.827 µM (active). As for `CCC(=O)OCC(=O)[C@@]1(OC(=O)CC)[C@@H](C)C[C@@H]2[C@H]3CCC4=CC(=O)C=C[C@]4(C)[C@@]3(F)[C@@H](O)C[C@@]21C`, the “activity change, negative = cytotoxic” value was -23.5%. As for `CC[C@]1(O)C[C@H]2CN(CCC3=c4ccccc4=N[C]3[C@@](C(=O)OC)(c3cc4c(cc3OC)N(C)[C@H]3[C@@](O)(C(N)=O)[C@H](O)[C@]5(CC)C=CCN6CC[C@]43[C@@H]65)C2)C1`, the Potency was 0.0737 µM (active). Turning to `COc1cc(CNC(=O)CCCCC=CC(C)C)ccc1O`, the “activity change, negative = cytotoxic” value is -13.3%. Regarding `CCC(c1ccc(O)cc1)C(CC)c1ccc(O)cc1` (stereo not drawn), the Potency is 10.4 µM (active). On the same count and under the same terms, as for `CC(C)n1c(C=C[C@H](O)C[C@H](O)CC(=O)O)c(-c2ccc(F)cc2)c2ccccc21`, the figure is 14.7 µM (active). Take `CC1CNc2c(cccc2S(=O)(=O)N[C@@H](CCCN=C(N)N)C(=O)N2CC[C@@H](C)C[C@@H]2C(=O)O)C1` (stereo partly drawn): the “activity change, negative = cytotoxic” value was 1.11%. As for `C[C@@]1(c2cc(-c3cncnc3)c(F)cc2F)CCSC(N)=N1`, the Potency was 11.7 µM (active). Consider `CC1=C(CC(=O)O)c2cc(F)ccc2C1=Cc1ccc(S(C)=O)cc1` (stereo not drawn), for which the “activity change, negative = cytotoxic” value is -2.01%. As for `CSc1cccc(Nc2ncc3cc(-c4c(Cl)cccc4Cl)c(=O)n(C)c3n2)c1`, the Potency was 4.14 µM (active). Turning to `CCC[C@H](Nc1nc(-c2ccc(NC(=O)NCC)c(OC)c2)ncc1C)c1cccnc1`, the Potency is 0.329 µM (active). For `Cc1cccc(-c2[nH]c(C(C)(C)C)nc2-c2ccc3c(c2)OCO3)n1`, the Potency is 8.27 µM (active). `Nc1ccn([C@@H]2O[C@H](CO)[C@@H](O)[C@H]2O)c(=O)n1`: the Potency is 0.329 µM (active). For `Cc1ccc2c(c1)C(=O)[C@]1(O)CCN(c3ccccc3)C1=N2`, the “activity change, negative = cytotoxic” value is -2.25%. For the compound `COc1cc([C@@H]2c3cc4c(cc3[C@@H](O[C@@H]3O[C@@H]5CO[C@@H](C)O[C@@H]5[C@H](O)[C@@H]3O)[C@H]3COC(=O)[C@H]23)OCO4)cc(OC)c1O`, the Potency is 0.737 µM (active). Still for that read-out and setting: as for `CON(C)C(=O)N1N=C(c2cc(F)ccc2F)S[C@]1(CCCN)c1ccccc1`, the figure is 0.0074 µM (active). On to `C[C@@H]1C[C@H]2[C@@H]3CCC4=CC(=O)C=C[C@]4(C)[C@@]3(F)[C@@H](O)C[C@]2(C)[C@@]1(O)C(=O)CO`, for which the “activity change, negative = cytotoxic” value was -24.3%. For `C[C@H](c1ccc(F)cc1CCCC(=O)O)N(c1cc(F)ccc1F)S(=O)(=O)c1ccc(Cl)cc1`, the “activity change, negative = cytotoxic” value was -21.8%.

Consider `Cc1ccc(C(=O)N(CCCN)[C@@H](c2nc3cc(Cl)ccc3c(=O)n2Cc2ccccc2)C(C)C)cc1`, for which the Potency is 0.0537 µM (active). In the case of `Cc1ccc(C(=O)N(CCCN)[C@@H](c2oc3cc(Cl)ccc3c(=O)c2Cc2ccccc2)C(C)C)cc1`, the Potency was 0.0117 µM (active).

On to `COC(=O)Nc1ccc(-c2nc(N3CCOCC3)c3cnn(C4CCN(C(=O)OC)CC4)c3n2)cc1`, for which the Potency is 3.69 µM (active). For `O=C1Nc2ccc(I)cc2C1=Cc1cc(Br)c(O)c(Br)c1`, the “activity change, negative = cytotoxic” value is -19.9%.

A short description of another assay: qHTS of pediatric cancer cell lines to identify multiple opportunities for drug repurposing: Confirmatory screen for TC32 cells (AID 1347118).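 Also: cells exposed to compound for 48 h before the read; nearly all actives have a fitted effect of over 65% in size.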 As to activity change, negative = cytotoxicity: % is scaled to controls: 0 for no effect and ±100 for the full control effect. As to conditions: TC32 Ewing sarcoma cells viability qHTS; series mostly up to 45.9 µM; activity change, negative = cytotoxicity: at the top concentration. The method in brief:
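Luminescent CellTiter-Glo read-out of metabolically active TC32 cells after 48 h compound exposure. Primary: MIPE 11-point, 0.78 nM–46 µM; NPC 8-point, 0.59 nM–46 µM. Confirmatory: 11-point dilutions.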
Take `C[C@@H]1[C@H](O)[C@@H](C)C=CC=CC=CC=CC=CC=CC=C[C@H](O[C@@H]2O[C@H](C)[C@H](O)[C@H](N)[C@@H]2O)C[C@@H]2O[C@](O)(C[C@@H](O)C[C@@H](O)[C@H](O)CC[C@@H](O)C[C@@H](O)CC(=O)O[C@H]1C)C[C@H](O)[C@@H]2C(=O)O`: the Potency was 11.7 µM (active).

As for `CCC[C@H](N[C@@H](C)C(=O)N1[C@@H]2CCCC[C@H]2C[C@H]1C(=O)O)C(=O)OCC`, the “activity change, negative = cytotoxicity” value is -12.4%. Consider `CC[C@]1(O)C[C@H]2CN(CCC3=c4ccccc4=N[C]3[C@@](C(=O)OC)(c3cc4c(cc3OC)N(C)[C@H]3[C@@](O)(C(N)=O)[C@H](O)[C@]5(CC)C=CCN6CC[C@]43[C@@H]65)C2)C1`, for which the Potency was 0.104 µM (active). Take `COc1cc(CNC(=O)CCCCC=CC(C)C)ccc1O`: the Potency is 3.29 µM (active).

`CCC(C)SSc1ncc[nH]1` (stereo not drawn): the Potency is 13.1 µM (active).

As for `CCC(c1ccc(O)cc1)C(CC)c1ccc(O)cc1` (stereo not drawn), the Potency was 3.69 µM (active).

In the case of `CC(C)n1c(C=C[C@H](O)C[C@H](O)CC(=O)O)c(-c2ccc(F)cc2)c2ccccc21`, the Potency is 16.5 µM (active). As for `C[C@@]1(c2cc(-c3cncnc3)c(F)cc2F)CCSC(N)=N1`, the Potency was 8.27 µM (active). Turning to `CCOC(=O)[C@H](CCc1ccccc1)N[C@@H](C)C(=O)N1CCCC1C(=O)O` (stereo partly drawn), the Potency was 7.37 µM (active). Turning to `CC1=C(CC(=O)O)c2cc(F)ccc2C1=Cc1ccc(S(C)=O)cc1` (stereo not drawn), the “activity change, negative = cytotoxicity” value is -11.1%.

As to `CSc1cccc(Nc2ncc3cc(-c4c(Cl)cccc4Cl)c(=O)n(C)c3n2)c1`, the Potency is 2.93 µM (active). As to `Cc1ccccc1-n1c(Cn2nc(-c3cccc(O)c3)c3c(N)ncnc32)nc2cccc(C)c2c1=O`, the “activity change, negative = cytotoxicity” value is -18.5%.

Consider `CCC[C@H](Nc1nc(-c2ccc(NC(=O)NCC)c(OC)c2)ncc1C)c1cccnc1`, for which the Potency is 0.117 µM (active).

As for `Cc1cccc(-c2[nH]c(C(C)(C)C)nc2-c2ccc3c(c2)OCO3)n1`, the Potency is 7.37 µM (active). On the same count and under the same terms, as for `CCN(CCO)CCCOc1ccc2c(Nc3cc(CC(=O)Nc4cccc(F)c4)[nH]n3)ncnc2c1`, the figure is 0.0414 µM (active); as for `CC[C@H](NC(=O)[C@H](C)NC)C(=O)N1C[C@@H](O)C[C@H]1Cc1c(-c2[nH]c3cc(F)ccc3c2C[C@H]2C[C@H](O)CN2C(=O)[C@H](CC)NC(=O)[C@H](C)NC)[nH]c2cc(F)ccc12`, 2.93 µM (active). Consider `Nc1ccn([C@@H]2O[C@H](CO)[C@@H](O)[C@H]2O)c(=O)n1`, for which the Potency is 0.329 µM (active). Consider `COc1cc([C@@H]2c3cc4c(cc3[C@@H](O[C@@H]3O[C@@H]5CO[C@@H](C)O[C@@H]5[C@H](O)[C@@H]3O)[C@H]3COC(=O)[C@H]23)OCO4)cc(OC)c1O`, for which the Potency was 0.657 µM (active). On the same count and under the same terms, as for `CON(C)C(=O)N1N=C(c2cc(F)ccc2F)S[C@]1(CCCN)c1ccccc1`, the figure is 0.0117 µM (active). For the compound `CN(C(Cc1ccc(OS(=O)(=O)c2cccc3cnccc23)cc1)C(=O)N1CCN(c2ccccc2)CC1)S(=O)(=O)c1cccc2cnccc12` (stereo not drawn), the Potency is 3.69 µM (active). Consider `Cc1ccc(C(=O)N(CCCN)[C@@H](c2nc3cc(Cl)ccc3c(=O)n2Cc2ccccc2)C(C)C)cc1`, for which the Potency is 0.0479 µM (active). As for `Cc1ccc(C(=O)N(CCCN)[C@@H](c2oc3cc(Cl)ccc3c(=O)c2Cc2ccccc2)C(C)C)cc1`, the Potency is 0.0104 µM (active). The same measure, in the same setting: as for `COC(=O)Nc1ccc(-c2nc(N3CCOCC3)c3cnn(C4CCN(C(=O)OC)CC4)c3n2)cc1`, the figure is 3.69 µM (active).
